Sampled rows, rich in hits. Any-hit rate of the full collection: about 2.4%.
D2 ag-1 – Beta-Arrestin HTS for Positive Allosteric Modulators of the Human D2 Dopamine Receptor: Agonists | activation, % (test concentration not listed) | DiscoveRx PathHunter D2 beta-arrestin, luminescence, 90 min; 100% = 57 uM dopamine signal | D(2) dopamine receptor (Homo sapiens), P14416 | actives 0.084% (n = 360,000); in the data active means activation above about 40%; inconclusive means between about 15% and that limit
Target sequence (P14416 whole entry, looked up): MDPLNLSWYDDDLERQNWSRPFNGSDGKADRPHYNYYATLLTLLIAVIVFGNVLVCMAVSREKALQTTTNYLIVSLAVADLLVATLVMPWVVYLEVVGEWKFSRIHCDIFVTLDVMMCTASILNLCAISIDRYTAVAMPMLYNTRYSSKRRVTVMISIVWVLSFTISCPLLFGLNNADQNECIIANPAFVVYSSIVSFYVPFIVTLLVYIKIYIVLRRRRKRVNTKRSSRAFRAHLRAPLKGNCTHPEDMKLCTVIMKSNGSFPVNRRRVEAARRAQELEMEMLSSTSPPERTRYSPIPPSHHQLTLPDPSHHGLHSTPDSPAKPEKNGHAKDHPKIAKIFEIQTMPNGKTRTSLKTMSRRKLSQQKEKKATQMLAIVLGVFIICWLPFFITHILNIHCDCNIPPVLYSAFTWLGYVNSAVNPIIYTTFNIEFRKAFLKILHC
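DiscoveRx PathHunter D2 beta-arrestin cells (2,100/well) attached overnight, then compound-stimulated 90 min at 37 C in HBSS/10 mM HEPES/0.1% Tween-20 buffer; beta-galactosidase complementation read by luminescence after 1 h at ambient temperature. Dopamine 57 uM final (EC100) as control.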
D2 PAM-1 – Beta-Arrestin HTS for Positive Allosteric Modulators of the Human D2 Dopamine Receptor: Potentiators | potentiation, % (test concentration not listed) | DiscoveRx D2 beta-arrestin cells, luminescence, 90 min; 100% = 57 uM dopamine signal | actives 0.23% (n = 360,000) | AID 624464, 2012 | D(2) dopamine receptor (Homo sapiens), P14416; in the data active means potentiation above about 50%; inconclusive means mostly about 30% to 49%
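PathHunter beta-arrestin assay in DiscoveRx D2 cells. Compounds were added with an EC20 of dopamine (50 nM final) for 90 min at 37 deg C. Luminescence was read 1 h after detection reagent, with 57 uM dopamine as the EC100 control.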
D2 antagonist – HTS Assay for Allosteric Antagonists of the Human D2 Dopamine Receptor: Primary Screen for Antagonists. D(2) dopamine receptor (Homo sapiens), P14416. HEK293 TREx D2 cells, calcium flux, dopamine EC80. inhibition, % at 10 µM. actives 2% (n = 340,000). AID 485344, 2010; in the data active means inhibition above about 30%; inactive means below that, where a call was filed
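Calcium mobilization kinetics were recorded at 1 s intervals in tetracycline-induced HEK293 T-REx D2 cells, first for 180 s after compound addition and then 180 s after EC80 dopamine.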
D2 ag-2 – HTS Assay for Allosteric Agonists of the Human D2 Dopamine Receptor: Primary Screen for Agonists | D(2) dopamine receptor (Homo sapiens), P14416 | HEK293 T-REx D2 cells, calcium flux agonist mode | activation, % at 2 µM | actives 0.53% (n = 340,000);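 active means activation over 3 SD above normal in the single-dose calcium agonist read, cut at about 30% in these data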
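Agonism scored from kinetic calcium signal (1 read/sec, 180 s) following compound pin transfer, after a 10 s baseline. Cells: HEK293 Trex line expressing inducible D2 receptor coupled to calcium, dye-loaded after overnight culture at 30 C.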
D2 PAM-2 – HTS Assay for Positive Allosteric Modulators of the Human D2 Dopamine Receptor: Primary Screen for Potentiators | D(2) dopamine receptor (Homo sapiens), P14416 | HEK293 T-REx D2, calcium flux, EC20 dopamine potentiation | potentiation, % at 10 µM | actives 0.34% (n = 340,000) | AID 485347, 2010;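 active means potentiation over 3 SD above the plate norm, cut at about 30% in these data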
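Tetracycline-induced Hek293 Trex D2 cells, force-coupled to calcium, loaded with no-wash calcium dye. Compound added with 180 s kinetic read for agonism, then EC20 dopamine and a further 180 s read for potentiation.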
A number is an active result.

Results for CC1CCN(CC(=O)NC2CCCCC2)CC1 ?
D2 ag-1: inactive; D2 PAM-1: inactive; D2 antagonist: inactive; D2 ag-2: 34; D2 PAM-2: inactive

Results for CCN(c1ccccc1)S(=O)(=O)c1cnc[nH]1 ?
D2 ag-1: inactive; D2 PAM-1: inactive; D2 antagonist: 34; D2 ag-2: inactive; D2 PAM-2: inactive

Results for Cc1cc(C)c(NC(=O)C2CCCN(S(=O)(=O)c3c(C)noc3/C=C/N(C)C)C2)c(C)c1 (centres undefined) ?
D2 ag-1: inactive; D2 PAM-1: inactive; D2 antagonist: 33; D2 ag-2: inactive; D2 PAM-2: inactive

How did CN(CC(=O)Nc1ccc(S(=O)(=O)N2CCCC2)cc1)CC(=O)Nc1ccc(F)c(F)c1F do in these assays?
D2 ag-1: inactive; D2 PAM-1: inactive; D2 antagonist: inactive; D2 ag-2: inactive; D2 PAM-2: inactive

What do the screens show for `Cc1cc(C)c(N=Cc2c(O)n(-c3nccs3)c(=O)c3ccccc23)c(C)c1`?
D2 ag-1: inactive; D2 PAM-1: inactive; D2 antagonist: 41; D2 ag-2: inactive; D2 PAM-2: inactive

How did CC1CCN(CCCCOc2ccccc2F)CC1 do in these assays?
D2 ag-1: inactive; D2 PAM-1: inactive; D2 antagonist: 82; D2 ag-2: inactive; D2 PAM-2: inactive

What do the screens show for `CNC(=O)c1sc2nc(-c3ccc(OC)cc3)cn2c1C`?
D2 ag-1: inactive; D2 PAM-1: inactive; D2 antagonist: inactive; D2 ag-2: inactive; D2 PAM-2: inactive

What do the screens show for `COc1cc(/C=N/NC(=O)C(C)Nc2n[nH]c(=O)[nH]c2=O)ccc1O` (centres undefined)?
D2 ag-1: inactive; D2 PAM-1: inactive

Results for Fc1ccccc1N1CCN(c2ncnc3onc(-c4ccc(Cl)cc4)c23)CC1 ?
D2 ag-2: inactive; D2 PAM-2: inactive

How did CCOC(=O)N1CCN(c2ccc(S(=O)(=O)N(Cc3ccccc3)Cc3ccccc3)cn2)CC1 do in these assays?
D2 ag-1: inactive; D2 PAM-1: inactive; D2 antagonist: inactive; D2 ag-2: inactive; D2 PAM-2: inactive

What do the screens show for `COc1cc(OC)c2c(-c3ccccc3)cc(=O)oc2c1C(CC(=O)N1CCN(c2ccccc2)CC1)c1ccc(N(C)C)cc1` (centres undefined)?
D2 ag-1: inactive; D2 PAM-1: inactive; D2 antagonist: 48; D2 ag-2: inactive; D2 PAM-2: inactive

Results for CN1C(=O)C(N=Nc2ccccc2C(=O)O)N(C)C1=S (centres undefined) ?
D2 ag-1: inactive; D2 PAM-1: inactive; D2 antagonist: 40; D2 ag-2: inactive; D2 PAM-2: inactive

Results for COc1ccc(/C=N/Nc2nnc(-c3ncc[nH]3)c3ccccc23)cc1 ?
D2 ag-1: inactive; D2 PAM-1: inactive; D2 antagonist: 47; D2 ag-2: inactive; D2 PAM-2: inactive

Results for CCOc1cccc(C2C(C(=O)c3ccco3)=C(O)C(=O)N2c2nnc(C)s2)c1 (centres undefined) ?
D2 ag-1: inactive; D2 PAM-1: inactive; D2 antagonist: inactive; D2 ag-2: inactive; D2 PAM-2: inactive

Results for COc1ccccc1N1CCN(C2CCCN(Cc3ccccc3OCCO)C2)CC1 (centres undefined) ?
D2 ag-1: inactive; D2 PAM-1: inactive; D2 antagonist: inactive; D2 ag-2: inactive; D2 PAM-2: inactive

Results for CC1CN(C(=O)c2cc3ccccc3cc2O)CC(C)O1 (centres undefined) ?
D2 ag-1: inactive; D2 PAM-1: inactive

How did N/C(=N\OC(=O)c1ccc(Cl)c(Cl)c1)c1cccnc1 do in these assays?
D2 ag-1: inconclusive; D2 PAM-1: 117; D2 antagonist: inactive; D2 ag-2: inactive; D2 PAM-2: inactive

Results for COc1ccc(NC(=O)COC(=O)CC2CCCC2)cc1Cl ?
D2 ag-1: inactive; D2 PAM-1: inactive; D2 antagonist: inactive; D2 ag-2: inactive; D2 PAM-2: inactive

Results for O=C(NCCc1ccccc1)C(=O)NCC1OCCN1S(=O)(=O)c1ccc(Br)cc1 (centres undefined) ?
D2 ag-1: inactive; D2 PAM-1: inactive; D2 antagonist: 31; D2 ag-2: inactive; D2 PAM-2: inactive
